Bioassay records from PubChem.
MEKK2wt PB1 HTS: modulators of MEK5 binding to wildtype MEKK2, primary screen, biochemical, multiplex bead flow cytometry, Alexa488-MEK5; binding response (% of control), % at 10 µM; Alexa488-MEK5 binding to MEKK2 WT; actives lie on both sides; 290,000 tested, 1.1% active; in the data active = binding response below about 67% or above about 130%
MEKK2mut PB1 HTS: MEK5 binding signal on mutant MEKK2 PB1, primary screen, biochemical, multiplex bead flow cytometry, Alexa488-MEK5; 290,000 tested, 0.35% active; percent response, % at 10 µM; AID 1530, 2009; Alexa488-MEK5 binding to MEKK2 mutant; in the data active = percent response above about 24%, passing the limit was not always enough
SKN-1 inh: suppressors of acrylamide-induced Pgst-4::GFP reporter in worms, primary screen, SKN-1 inhibitor project, whole organism, uHTS, GFP/RFP fluorescence ratio, strain VP596; C. elegans VP596 Pgst-4::GFP/RFP ratio, 24 h; inhibition, % at 21.8 µM; 360,000 tested, 0.49% active;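 active = interference check ratio from 0.5 to 1.5 plus GFP to RFP signal ratio inhibition reaching or exceeding a fixed threshold, cut at about 30% in these data, passing the limit was not always enough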
MEKK3 PB1 HTS: modulators of MEKK3-MEK5 PB1 binding, primary screen, biochemical, wildtype MEKK3, multiplex bead flow cytometry, Alexa488-MEK5. Mitogen-activated protein kinase kinase kinase 3 (Homo sapiens), Q99759. bead-based flow cytometry, Alexa488-MEK5 binding to MEKK3; actives lie on both sides; 0 = blocked by unlabeled MEK5, 100 = vehicle. binding response (% of control), % at 10 µM. 290,000 tested, 1.4% active. AID 1529, 2009;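 active = binding response more than 3 SD above or below the average of its plate-row segment, actives on both sides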;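 also: Alexa488 bead fluorescence after subtracting the streptavidin-only scavenger bead signal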
CendR NRP1 mod: modulators of CendR peptide binding to NRP-1, primary screen, biochemical, fluorescence polarization, uHTS | 360,000 tested, 0.85% active | FAM-RPARPAR peptide binding to NRP-1 | AID 602438, 2012 | inhibition, % at 25 µM;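 active = inhibition or corrected inhibition above about 18%, plus a signal ratio from 0.5 to 1.5, limit read from the data, passing the limit was not always enough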
Target sequence (O14786 whole entry, looked up): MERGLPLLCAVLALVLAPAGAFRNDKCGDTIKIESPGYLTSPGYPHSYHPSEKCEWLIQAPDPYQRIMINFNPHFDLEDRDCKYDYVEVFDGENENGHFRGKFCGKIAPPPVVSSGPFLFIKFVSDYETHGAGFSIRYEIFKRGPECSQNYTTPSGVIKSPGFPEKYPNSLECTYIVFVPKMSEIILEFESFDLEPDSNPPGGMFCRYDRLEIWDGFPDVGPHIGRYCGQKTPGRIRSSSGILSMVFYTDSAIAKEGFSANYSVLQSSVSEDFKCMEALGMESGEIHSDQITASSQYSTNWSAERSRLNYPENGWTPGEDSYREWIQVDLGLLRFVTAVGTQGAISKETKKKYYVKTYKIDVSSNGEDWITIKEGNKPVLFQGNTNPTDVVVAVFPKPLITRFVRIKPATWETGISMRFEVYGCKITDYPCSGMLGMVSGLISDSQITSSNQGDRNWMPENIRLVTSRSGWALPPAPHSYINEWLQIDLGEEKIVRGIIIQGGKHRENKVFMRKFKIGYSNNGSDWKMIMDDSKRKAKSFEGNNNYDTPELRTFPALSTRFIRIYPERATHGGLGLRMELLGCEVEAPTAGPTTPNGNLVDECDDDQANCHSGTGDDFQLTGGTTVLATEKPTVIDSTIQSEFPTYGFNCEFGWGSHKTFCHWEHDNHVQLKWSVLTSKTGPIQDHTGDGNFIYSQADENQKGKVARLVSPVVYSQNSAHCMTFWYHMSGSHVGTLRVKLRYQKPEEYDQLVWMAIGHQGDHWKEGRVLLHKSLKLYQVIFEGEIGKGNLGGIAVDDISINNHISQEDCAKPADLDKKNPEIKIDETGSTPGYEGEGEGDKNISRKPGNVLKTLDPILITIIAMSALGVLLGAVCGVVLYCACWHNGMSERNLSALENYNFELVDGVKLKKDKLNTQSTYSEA
* hit, by the source's call; · = no result shown; [ ] = another dose, or the depositor's remark. Shown are actives, neighbours in structure and some others; about 3.2% of the full set was active somewhere.

SMILES | MEKK2wt PB1 HTS | MEKK2mut PB1 HTS | SKN-1 inh | MEKK3 PB1 HTS | CendR NRP1 mod
CCC1=C(OC(=O)N(CC)CC)N2C(=O)OC(=NCCOC)[C@]2(Cc2ccccc2)[C@H]2C1=CC[C@H]1C(=O)N(CC(=O)OC)C(=O)[C@H]12 | 95 | 3 | 14 | 94 | 35*
Cn1cc([C@]2(O)C(=O)Nc3ccc(OC(F)(F)F)cc32)c2ccccc21 | · | · | 17 | · | 0
COc1ccc(C(O)c2ncc(-c3ccccc3C)[nH]2)cc1 (stereo not drawn) | · | · | 6 | · | 5
O=c1[nH][nH]c2cc(=O)n(-c3cccc(C(F)(F)F)c3)nc12 | 102 | 1 | 8 | 104 | 26*
COCCNC(=O)C1(C)CCCN(C(=O)c2ccc(C(=O)OC)cc2)C1 (stereo not drawn) | · | · | -9 | · | -2
Cc1cc(C)cc(NC2=NCC(=O)N2Cc2ccccc2)c1 | 91 | -2 | 15 | 102 | 35*
O=C(O)C1CCCC2CN3CCc4c([nH]c5ccccc45)C3C(O)C21 (stereo not drawn) | 97 | 3 | 37* | 103 | 14
O=C(CN1C(=O)NC2(CCCCC2)C1=O)N1CCN(S(=O)(=O)c2ccccc2)CC1 | 96 | 0 | 3 | 100 | 1
c1csc(-c2nc(-c3ccc(-c4ccon4)s3)no2)c1 | 94 | -12 | 46* | 96 | -12
CCOc1cc(S(=O)(=O)NCc2ccc3c(c2)OCO3)c(C)cc1C | 100 | -1 | 2 | 101 | -6
CCOC(=O)c1cn(CC)c2cc(N3CCOCC3)c(F)cc2c1=O | 108 | 3 | 40* | 106 | 1
CCC(=O)Nc1cc2c3c(c1)CCC(=O)N3CCC2 | 101 | 4 | 10 | 102 | 26*
CCCCN(CCCC)c1ncnc2nc[nH]c12 | 102 | 0 | 1 | 123 | 22*
COC(=O)c1c(NC(=O)c2ccco2)sc2c1CCC2 | 98 | 5 | 40* | 103 | 6
CCCNC(=O)C1(CC2CC(c3ccccc3)=NO2)CCN(C(=O)c2ccccc2)CC1 (stereo not drawn) | · | · | -1 | · | 27*
CCCN(CCC)CCCNC(=S)Nc1ccc2nc(N3CCCC3)cc(C)c2c1 | 156* | 43 | 2 | 106 | -6
Cc1cccc(N(CC(=O)NC2CCCC2)C(=O)CS(=O)CC(=O)Nc2ccc3c(c2)OCO3)c1C (stereo not drawn) | 98 | 2 | -8 | 97 | 28*
Brc1ccc(-c2nc(-c3ccccn3)no2)o1 | 100 | -1 | 44* | 94 | 6
COc1ccc(CNS(=O)(=O)c2ccc(Br)s2)cc1 | 99 | 3 | -6 | 98 | -6
CCC(=O)Nc1ccc(C(=O)N/N=C/c2c(C)[nH]c3ccccc23)cc1 | 35* | 45 | 4 | 92 | -57
CCCc1c(C(=O)N/N=C/c2cccc(OCc3ccc(F)cc3)c2)nnn1-c1nonc1N | 100 | 1 | 6 | 103 | -2
CCOc1ccc(-c2onc(C(F)(F)F)c2-c2cscn2)c(O)c1 | 102 | 6 | 10 | 102 | 27*
Cc1ccc2nc(-c3ccc(Cl)cc3)c(Cc3ccccn3)n2c1 | · | · | 18 | · | 10
O=C(O)c1ccc(CSc2nnc(COc3ccccc3)o2)cc1 | 109 | 15 | -4 | 105 | 22*
O=C(NNC(=S)NCc1ccco1)c1cccs1 | 95 | 6 | -19 | 99 | -3
SMILES | MEKK2wt PB1 HTS | MEKK2mut PB1 HTS | SKN-1 inh | MEKK3 PB1 HTS | CendR NRP1 mod
Cc1ccc(COn2c(-c3ccc(Cl)cc3Cl)nc3ncccc32)cc1 | 94 | 1 | 21 | 100 | 33*
O=C(NCc1ccco1)C1CCN(C(=O)c2ccc(Cl)cc2Cl)CC1 | 108 | 7 | 7 | 105 | 1
CC(O)c1ccc(Oc2cnccn2)cc1 (stereo not drawn) | 99 | 3 | 9 | 96 | -11
CC(NCCOCCOc1ccccc1)c1ccccc1 (stereo not drawn) | 103 | 17 | -2 | 104 | 26*
COc1ccccc1N1CCN(C2CCCN(C(=O)Cn3cccn3)C2)CC1 (stereo not drawn) | 103 | 2 | 4 | 100 | 24*
CC(NC(=S)NCCCN1CCOCC1)C12CC3CC(CC(C3)C1)C2 (stereo not drawn) | 109 | -7 | -13 | 102 | 27*
COc1ccc(-c2csc(Nc3cc(C)ccn3)n2)cc1OC | 118 | 6 | 14 | 111 | -24
Cn1nc(C2CC2)cc1NC(=O)C1(C)CCN1C(=O)CCc1ccccc1 (stereo not drawn) | · | · | 23 | · | -11
Cc1cc(SCC(=O)NCCCN2CCCC2=O)nc2ccccc12 | · | · | 6 | · | -18
N=c1oc2ccccc2cc1-c1nc(-c2ccccc2)cs1 | 88 | -2 | 58* | 99 | 0
CCOC(=O)Nc1cc(NC(=O)OCC)ncn1 | · | · | -2 | · | -8
CC1(C(=O)Nc2cccc3cccnc23)CCN1Cc1ccccc1OC(F)F (stereo not drawn) | · | · | 7 | · | -9
O=C(Nc1ccc(OCc2ccccc2)cc1)Nc1nnc([C@@H]2C[C@H](O)[C@@H](CO)O2)s1 | · | · | -1 | · | 0
CCn1c(NC)cc(=O)n(C)c1=O | 108 | -1 | -5 | 110 | 21*
COc1ccc(C2=NOC(C(=O)NCc3ccco3)C2)cc1 (stereo not drawn) | 101 | 0 | 16 | 100 | 2
COc1ccc([N+](=O)[O-])cc1N(CC(=O)NC1CCCCC1)S(C)(=O)=O | 108 | 3 | 0 | 102 | -1
CCc1nc2ccc(C(=O)Nc3cccc(OC)c3)cn2c1N(CC)CCOC | · | · | 18 | · | 4
CCCCN(C(C)=O)c1c(CC)nc2ccc(C(=O)Nc3cccc(OCC(=O)N(C)C)c3)cn12 | · | · | 3 | · | -4
CCc1nc2ccc(C(=O)NCCc3ccccn3)cn2c1N(C)CCC(C)C | · | · | -18 | · | 1
CC(C)C1OC2(C)OC(=N)C1(C#N)C(C#N)(C#N)C2c1ccccc1 (stereo not drawn) | 104 | 5 | 42 | 99 | -14
CCOC(=O)c1[nH]c(C)c(/C(O)=C2\C(=O)C(=O)N(CCCN3CCOCC3)C2c2cccnc2)c1C (stereo not drawn) | 108 | 7 | 5 | 101 | -7
C[C@@H](NC(=O)c1nc[nH]c1C(=O)N1CCN(c2ccccc2)CC1)c1ccccc1 | · | · | 10 | · | 22*
Cc1ccc(NS(=O)(=O)c2cccc(C(=O)Nc3cccnc3)c2)c(C)c1 | · | · | -4 | · | 12
Cc1oc(-c2cccc(Cl)c2)nc1CN1CCC(C(=O)NCCCN2CC(C)CC(C)C2)CC1 (stereo not drawn) | 139* | 18 | 8 | 101 | 7
S=C(Nc1ccccc1)N1CCC(Cc2ccccc2)CC1 | 101 | 4 | 2 | 102 | -10
COc1ccc(C)cc1NC(=O)CSc1nnc(-c2cc(C)[nH]n2)n1N | 106 | 2 | -1 | 101 | 11
Cc1cc(=O)oc2cc(OCC(=O)NC3CC(C)(C)NC(C)(C)C3)ccc12 | 74 | -12 | 7 | 78*[inhibitor] | -4
CCSc1ncc(/C=N/Nc2ccccc2)n1C | 96 | -1 | 45* | 99 | 0
CCN(CC)c1ccc(/C=c2\sc3nc4ccccc4n3c2=O)c(O)c1 | 94 | 0 | 45* | 105 | -36
